Of roughly 7,900 targets only a part is listed; those with a hit were picked by preference. About 0.6% of all pairs of compound and target were hits.
Assays:
Test in all cases: log2 fold change, soluble protein after heating vs DMSO (PISA); higher = thermal stabilisation; K562 cells, 10 uM, 30 min; active = over 0.2 and 3.5 SD of the protein, either way, in both replicates (recomputed)
erlotinib = compound: C#Cc1cccc(Nc2ncnc3cc(OCCOC)c(OCCOC)cc23)c1 [erlotinib]
In short: (§1)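 Values are thermal stability changes relative to control samples and are taken from duplicates. They are stated as log2 fold changes. Before quantification by TMTpro 16plex LC-MS/MS with equalised channel sums, K562 cells at 2×10^6 cells/mL were treated with 10 μM compound for 30 min, heated in aliquots for 3 min across 48°C-58°C, pooled, extracted in PBS with 0.5% NP-40 at 4°C, and centrifuged at 21,000xg for 90 min to give the soluble supernatant.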

[1] = compound: C/C(=N\NC(=O)C1=CC(=CC=C1)S(=O)(=O)N2CCOCC2)/C3=C(C=CC(=C3)Cl)O
In short: as §1

[2] = compound: C1=CC(=C(C=C1Cl)C2=NC3=NC=CN=C3C(=N2)NC4=CC=NC=C4)F
In short: as §1

[3] = compound: C1=CC(=CC=C1C2=NC3=C(N2)C=C(C=C3)C(=O)N)OC4=CC=C(C=C4)Cl
In short: as §1

[4] = compound: C1=CC2=C(C=CC(=C2)/C=C\3/C(=O)NC(=NCC4=CC=CS4)S3)N=C1
In short: as §1

[5] = compound: C1=CC2=NC=CN=C2C=C1/C=C/3\C(=O)NC(=O)S3
In short: as §1

[6] = compound: C1=CC=C(C=C1)C2=NC(=C(N2)C3=CC=NC=C3)C4=CC(=C(C=C4)Cl)O
In short: as §1

[7] = compound: C1=CC=C2C(=C1)C3=NNC4=CC=CC(=C43)C2=O
In short: as §1

[8] = compound: C1CCN(C1)C(=O)NC2=CC=CC(=C2)NC3=NC=C(C(=N3)NCCC4=CN=CN4)Br
In short: as §1

[9] = compound: C1CN(CCC1(CC2=CC=C(C=C2)Cl)N)C3=NC=NC4=C3C=CN4
In short: as §1

Measured: log2 fold change

LMBRD2 (UniProt Q68DH5)
inactive: erlotinib 0.015 | [1] -0.007 | [2] 0.097 | [3] 0.011 | [4] 0.022 | [5] 0.038 | [6] 0.016 | [7] -0.118 | [8] -0.073 | [9] 0.1

KMT2C isoform 3 (UniProt Q8NEZ4)
UniProt Q8NEZ4, sequence (Q8NEZ4 whole entry, looked up): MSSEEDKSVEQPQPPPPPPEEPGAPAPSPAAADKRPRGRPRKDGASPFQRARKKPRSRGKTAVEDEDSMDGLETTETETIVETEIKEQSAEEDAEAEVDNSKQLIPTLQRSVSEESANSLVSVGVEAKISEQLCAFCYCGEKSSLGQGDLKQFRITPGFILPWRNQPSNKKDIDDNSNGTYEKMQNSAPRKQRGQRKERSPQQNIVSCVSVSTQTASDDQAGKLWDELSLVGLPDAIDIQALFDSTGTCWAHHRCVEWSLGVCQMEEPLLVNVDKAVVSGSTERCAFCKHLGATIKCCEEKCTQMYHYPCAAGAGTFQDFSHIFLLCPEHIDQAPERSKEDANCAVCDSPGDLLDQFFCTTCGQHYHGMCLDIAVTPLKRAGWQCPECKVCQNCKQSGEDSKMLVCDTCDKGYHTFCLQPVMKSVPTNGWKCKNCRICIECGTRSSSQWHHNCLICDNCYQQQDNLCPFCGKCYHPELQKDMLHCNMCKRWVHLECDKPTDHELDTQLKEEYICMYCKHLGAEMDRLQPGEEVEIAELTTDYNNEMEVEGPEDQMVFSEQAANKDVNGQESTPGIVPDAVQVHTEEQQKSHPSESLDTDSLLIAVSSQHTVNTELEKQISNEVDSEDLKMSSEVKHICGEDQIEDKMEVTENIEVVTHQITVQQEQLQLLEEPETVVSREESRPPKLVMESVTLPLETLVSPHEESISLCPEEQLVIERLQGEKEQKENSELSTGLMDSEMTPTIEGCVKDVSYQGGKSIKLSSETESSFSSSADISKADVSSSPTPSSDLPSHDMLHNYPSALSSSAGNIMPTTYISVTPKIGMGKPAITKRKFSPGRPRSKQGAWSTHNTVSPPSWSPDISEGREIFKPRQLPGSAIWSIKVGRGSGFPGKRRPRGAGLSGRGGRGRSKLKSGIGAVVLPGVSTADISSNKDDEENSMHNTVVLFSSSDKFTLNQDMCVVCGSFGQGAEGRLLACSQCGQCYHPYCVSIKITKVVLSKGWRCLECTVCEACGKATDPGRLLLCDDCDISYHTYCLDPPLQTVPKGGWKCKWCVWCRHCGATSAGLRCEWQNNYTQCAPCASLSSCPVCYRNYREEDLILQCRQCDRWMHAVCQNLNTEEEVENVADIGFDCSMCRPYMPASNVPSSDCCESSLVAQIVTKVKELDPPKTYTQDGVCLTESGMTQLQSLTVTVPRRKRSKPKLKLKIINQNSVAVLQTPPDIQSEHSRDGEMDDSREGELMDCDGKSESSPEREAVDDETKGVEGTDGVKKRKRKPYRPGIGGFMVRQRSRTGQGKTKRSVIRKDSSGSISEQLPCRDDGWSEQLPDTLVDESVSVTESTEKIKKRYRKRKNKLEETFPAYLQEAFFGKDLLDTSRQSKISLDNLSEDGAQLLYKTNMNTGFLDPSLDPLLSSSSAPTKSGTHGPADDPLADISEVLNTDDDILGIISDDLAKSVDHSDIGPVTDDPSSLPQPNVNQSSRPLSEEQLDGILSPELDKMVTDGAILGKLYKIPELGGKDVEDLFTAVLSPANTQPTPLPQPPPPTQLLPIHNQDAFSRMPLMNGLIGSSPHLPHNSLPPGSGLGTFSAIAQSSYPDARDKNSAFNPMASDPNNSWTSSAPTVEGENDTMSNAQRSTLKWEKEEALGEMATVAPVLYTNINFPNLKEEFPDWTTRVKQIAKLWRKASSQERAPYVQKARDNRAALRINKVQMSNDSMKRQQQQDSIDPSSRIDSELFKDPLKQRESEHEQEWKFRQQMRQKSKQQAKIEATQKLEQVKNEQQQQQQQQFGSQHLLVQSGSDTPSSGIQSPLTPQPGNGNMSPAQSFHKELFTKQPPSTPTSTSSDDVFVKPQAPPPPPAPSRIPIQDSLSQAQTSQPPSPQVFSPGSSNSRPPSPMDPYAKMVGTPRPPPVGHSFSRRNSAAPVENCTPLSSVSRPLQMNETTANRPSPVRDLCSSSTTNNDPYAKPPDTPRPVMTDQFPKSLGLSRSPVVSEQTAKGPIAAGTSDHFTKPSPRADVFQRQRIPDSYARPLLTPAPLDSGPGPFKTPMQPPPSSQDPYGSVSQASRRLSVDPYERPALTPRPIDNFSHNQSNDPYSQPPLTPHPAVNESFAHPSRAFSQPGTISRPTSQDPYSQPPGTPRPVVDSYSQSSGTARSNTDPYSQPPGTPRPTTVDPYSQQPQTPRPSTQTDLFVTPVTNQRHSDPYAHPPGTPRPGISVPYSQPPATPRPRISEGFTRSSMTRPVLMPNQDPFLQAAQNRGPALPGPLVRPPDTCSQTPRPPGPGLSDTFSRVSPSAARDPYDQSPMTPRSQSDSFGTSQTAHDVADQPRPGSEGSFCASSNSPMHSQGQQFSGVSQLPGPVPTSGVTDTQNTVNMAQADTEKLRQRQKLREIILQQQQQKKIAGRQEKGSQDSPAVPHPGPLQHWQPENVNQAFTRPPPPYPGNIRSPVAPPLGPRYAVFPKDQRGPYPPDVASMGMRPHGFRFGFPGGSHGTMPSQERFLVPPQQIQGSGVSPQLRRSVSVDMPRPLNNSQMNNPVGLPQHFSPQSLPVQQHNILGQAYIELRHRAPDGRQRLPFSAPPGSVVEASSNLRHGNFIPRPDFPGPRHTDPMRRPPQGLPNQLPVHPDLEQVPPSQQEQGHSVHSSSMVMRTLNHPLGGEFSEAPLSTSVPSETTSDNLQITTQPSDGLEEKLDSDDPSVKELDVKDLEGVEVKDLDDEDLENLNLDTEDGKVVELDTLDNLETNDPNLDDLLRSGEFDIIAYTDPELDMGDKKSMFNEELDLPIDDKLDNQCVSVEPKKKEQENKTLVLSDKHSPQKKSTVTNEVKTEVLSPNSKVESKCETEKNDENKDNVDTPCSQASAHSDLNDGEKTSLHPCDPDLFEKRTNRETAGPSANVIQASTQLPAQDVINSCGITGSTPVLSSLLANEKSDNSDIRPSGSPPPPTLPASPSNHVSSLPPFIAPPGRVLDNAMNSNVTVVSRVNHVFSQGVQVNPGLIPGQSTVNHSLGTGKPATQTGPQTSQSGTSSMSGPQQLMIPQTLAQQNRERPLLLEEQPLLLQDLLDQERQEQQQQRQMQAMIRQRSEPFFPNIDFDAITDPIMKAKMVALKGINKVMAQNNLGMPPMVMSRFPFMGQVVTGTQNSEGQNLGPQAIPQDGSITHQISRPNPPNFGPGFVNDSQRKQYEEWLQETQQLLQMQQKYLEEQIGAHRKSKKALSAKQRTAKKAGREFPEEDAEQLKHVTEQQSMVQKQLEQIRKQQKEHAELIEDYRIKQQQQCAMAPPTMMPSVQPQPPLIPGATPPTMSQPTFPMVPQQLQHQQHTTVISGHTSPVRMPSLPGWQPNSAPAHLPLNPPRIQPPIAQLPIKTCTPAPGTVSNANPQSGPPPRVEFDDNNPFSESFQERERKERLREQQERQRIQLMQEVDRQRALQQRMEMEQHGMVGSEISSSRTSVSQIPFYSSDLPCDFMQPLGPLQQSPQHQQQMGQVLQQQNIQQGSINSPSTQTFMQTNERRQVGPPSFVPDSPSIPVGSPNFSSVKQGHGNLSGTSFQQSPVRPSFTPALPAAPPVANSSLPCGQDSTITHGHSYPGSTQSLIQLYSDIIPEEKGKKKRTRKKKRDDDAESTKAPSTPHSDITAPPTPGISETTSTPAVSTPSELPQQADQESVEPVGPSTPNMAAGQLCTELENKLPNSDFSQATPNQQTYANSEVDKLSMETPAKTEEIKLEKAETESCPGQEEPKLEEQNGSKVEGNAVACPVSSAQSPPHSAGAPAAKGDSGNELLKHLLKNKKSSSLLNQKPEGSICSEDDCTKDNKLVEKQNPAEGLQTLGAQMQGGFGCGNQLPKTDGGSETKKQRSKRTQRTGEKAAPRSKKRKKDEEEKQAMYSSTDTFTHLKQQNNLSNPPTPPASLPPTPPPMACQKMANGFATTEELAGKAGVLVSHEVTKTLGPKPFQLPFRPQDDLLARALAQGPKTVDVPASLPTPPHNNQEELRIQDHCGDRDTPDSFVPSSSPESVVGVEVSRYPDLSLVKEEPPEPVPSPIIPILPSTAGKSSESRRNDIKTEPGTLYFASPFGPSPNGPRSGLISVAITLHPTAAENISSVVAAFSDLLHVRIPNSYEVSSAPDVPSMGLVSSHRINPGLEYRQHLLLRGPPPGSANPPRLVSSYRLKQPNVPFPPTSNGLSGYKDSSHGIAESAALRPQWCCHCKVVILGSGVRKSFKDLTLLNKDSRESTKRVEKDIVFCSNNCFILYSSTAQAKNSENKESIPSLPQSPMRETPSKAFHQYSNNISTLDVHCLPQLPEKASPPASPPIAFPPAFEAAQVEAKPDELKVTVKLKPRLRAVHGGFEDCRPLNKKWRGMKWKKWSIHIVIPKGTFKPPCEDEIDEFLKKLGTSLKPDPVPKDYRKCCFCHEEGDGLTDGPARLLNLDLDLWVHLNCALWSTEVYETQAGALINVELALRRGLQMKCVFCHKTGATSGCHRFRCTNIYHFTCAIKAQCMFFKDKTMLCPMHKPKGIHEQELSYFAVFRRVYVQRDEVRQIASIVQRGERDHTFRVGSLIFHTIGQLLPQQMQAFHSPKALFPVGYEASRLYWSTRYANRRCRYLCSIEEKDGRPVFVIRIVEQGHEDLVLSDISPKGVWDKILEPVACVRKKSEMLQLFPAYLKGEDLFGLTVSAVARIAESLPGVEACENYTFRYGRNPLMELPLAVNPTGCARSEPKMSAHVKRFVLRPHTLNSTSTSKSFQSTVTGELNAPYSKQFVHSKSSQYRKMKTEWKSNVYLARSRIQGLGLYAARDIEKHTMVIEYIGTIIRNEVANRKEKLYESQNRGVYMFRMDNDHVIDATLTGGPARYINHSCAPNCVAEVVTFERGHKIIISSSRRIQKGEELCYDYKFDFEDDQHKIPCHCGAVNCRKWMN
inactive: erlotinib 0.038 | [1] -0.032 | [2] 0.006 | [3] 0.012 | [4] 0.078 | [5] 0.021 | [6] -0.194 | [7] -0.056 | [8] 0.003 | [9] 0.018

L2HGDH (UniProt Q9H9P8)
inactive: erlotinib 0.027 | [1] 0.169 | [2] 0.009 | [3] 0.043 | [4] 0.07 | [5] 0.01 | [6] 0.05 | [7] 0.093 | [8] -0.005 | [9] -0.007

JMJD6 isoform 3 (UniProt Q6NYC1)
inactive: erlotinib -0.009 | [1] 0.011 | [2] 0.039 | [3] 0.044 | [4] 0.051 | [5] 0.03 | [6] 0.107 | [7] -0.037 | [8] -0.007 | [9] 0.181

MAP3K7 (UniProt O43318)
inactive: erlotinib 0.078 | [1] 0.009 | [2] -0.067 | [3] -0.091 | [4] 0.034 | [5] -0.031 | [6] -0.016 | [7] 0.113 | [8] -0.005 | [9] -0.168

LEO1 (UniProt Q8WVC0)
inactive: erlotinib 0.132 | [1] 0.108 | [2] 0.194 | [3] -0.079 | [4] -0.006 | [5] 0.007 | [6] -0.035 | [7] -0.039 | [8] -0.076 | [9] -0.045

IRAK4 (UniProt Q9NWZ3)
inactive: erlotinib 0.041 | [1] -0.009 | [2] 0.068 | [3] -0.038 | [4] 0.059 | [5] -0.023 | [6] 0.011 | [7] -0.004 | [8] 0.069 | [9] -0.074

MEAK7 (UniProt Q6P9B6)
inactive: erlotinib 0.015 | [1] -0.005 | [2] 0.023 | [3] 0.054 | [4] 0.069 | [5] 0.014 | [6] -0.062 | [7] 0.092 | [8] -0.042 | [9] -0.017

IL10RB (UniProt Q08334)
inactive: erlotinib 0.05 | [1] -0.089 | [2] -0.106 | [3] 0.053 | [4] 0 | [5] -0.03 | [7] 0.029 | [8] 0.037 | [9] 0.075

ITM2B (UniProt Q9Y287)
inactive: erlotinib 0.099 | [1] -0.012 | [2] -0.122 | [3] 0.041 | [4] 0 | [5] 0.042 | [6] 0.068 | [7] -0.12 | [8] -0.066 | [9] 0.027

LGALS8 isoform 2 (UniProt O00214)
inactive: erlotinib -0.011 | [1] -0.034 | [2] -0.282 | [3] 0.062 | [4] -0.038 | [5] -0.059 | [7] 0.036 | [8] 0.043 | [9] 0.039

MFSD5 isoform 2 (UniProt Q6N075)
inactive: erlotinib 0.147 | [1] 0.057 | [2] 0.041 | [3] 0.115 | [4] -0.061 | [5] 0.038 | [6] -0.144 | [7] 0.109 | [8] 0.014 | [9] 0.034

LUM (UniProt P51884)
inactive: erlotinib -0.147 | [1] -0.043 | [2] 0.095 | [3] 0.039 | [4] 0.063 | [6] -0.057 | [7] -0.068 | [8] 0.185 | [9] 0.307

KIFBP (UniProt Q96EK5)
inactive: erlotinib -0.034 | [1] 0.147 | [2] 0 | [3] 0.017 | [4] 0.074 | [5] -0.015 | [6] -0.008 | [7] 0.03 | [8] 0.014 | [9] -0.058

LAMP2 isoform 2 (UniProt P13473)
inactive: erlotinib -0.072 | [1] 0.02 | [2] 0.041 | [3] 0.082 | [4] -0.022 | [5] 0.088 | [7] -0.007 | [8] 0.018 | [9] 0.049

LRRFIP1 isoform 4 (UniProt Q32MZ4)
active: [1] -1.2
inactive: erlotinib -0.122 | [2] -0.121 | [3] -0.006 | [4] -0.045 | [7] 0.072

MAGED1 isoform 2 (UniProt Q9Y5V3)
inactive: erlotinib 0.024 | [1] 0.044 | [2] -0.311 | [3] -0.059 | [4] -0.064 | [7] -0.012

ITGA2B (UniProt P08514)
inactive: erlotinib -0.046 | [1] -0.051 | [2] 0.023 | [3] 0.06 | [4] -0.023 | [6] 0 | [7] -0.133 | [8] 0.065 | [9] -0.13

LUC7L (UniProt Q9NQ29)
inactive: erlotinib -0.084 | [1] 0.043 | [2] -0.092 | [3] 0.114 | [4] -0.062 | [5] -0.003 | [6] -0.105 | [7] -0.016 | [8] -0.016 | [9] -0.035

MARK3 (UniProt P27448)
active: [7] -0.578
inactive: erlotinib 0.009 | [1] 0.116 | [2] -0.031 | [3] 0.014 | [4] 0 | [5] 0.008 | [6] -0.032 | [8] -0.221 | [9] -0.208

IGF2R (UniProt P11717)
inactive: erlotinib -0.052 | [1] 0 | [2] 0 | [3] 0.025 | [4] -0.012 | [5] 0.003 | [6] 0.009 | [7] -0.021 | [8] 0.002 | [9] 0.012

MAP2K7 isoform 4 (UniProt O14733)
inactive: erlotinib 0.021 | [1] -0.005 | [2] 0.061 | [3] 0.017 | [4] 0.01 | [5] 0.017 | [6] -0.009 | [7] -0.032 | [8] -0.012 | [9] 0.023

MAP1LC3B2 (UniProt A6NCE7)
inactive: erlotinib 0.009 | [1] 0.093 | [2] 0.038 | [3] 0 | [4] -0.031 | [5] 0.052 | [6] 0.016 | [7] 0.083 | [8] -0.002 | [9] 0.036

MAGEC2 (UniProt Q9UBF1)
inactive: erlotinib -0.026 | [1] 0.024 | [2] -0.099 | [3] -0.018 | [4] -0.003 | [5] 0.03 | [6] -0.011 | [7] -0.004 | [8] -0.022 | [9] 0.051

KPNA6 (UniProt O60684)
inactive: erlotinib 0.077 | [1] 0.108 | [2] -0.068 | [3] -0.075 | [4] 0.013 | [5] 0.059 | [6] 0.015 | [7] -0.119 | [8] 0.017 | [9] -0.07

LEPROT (UniProt O15243)
UniProt O15243, sequence (O15243 whole entry, looked up): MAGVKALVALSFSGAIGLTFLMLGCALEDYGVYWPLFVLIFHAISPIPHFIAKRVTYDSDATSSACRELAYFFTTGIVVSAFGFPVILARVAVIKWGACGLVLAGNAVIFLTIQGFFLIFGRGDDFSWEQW
inactive: erlotinib 0.06 | [1] 0.034 | [2] 0.081 | [3] 0.088 | [4] 0.119 | [7] -0.058 | [8] -0.011 | [9] 0.001

MED17 (UniProt Q9NVC6)
inactive: erlotinib 0.017 | [1] 0.064 | [2] -0.077 | [3] 0.072 | [4] -0.083 | [6] 0.094 | [7] -0.034 | [8] -0.194 | [9] -0.047

KHDC4 (UniProt Q7Z7F0)
inactive: erlotinib -0.005 | [1] 0.14 | [2] 0.009 | [3] -0.058 | [4] 0.089 | [5] 0.084 | [6] 0.074 | [7] -0.041 | [8] -0.042 | [9] 0.025

LYN isoform 2 (UniProt P07948)
inactive: erlotinib -0.387 | [1] 0.117 | [2] -0.234 | [3] -0.152 | [4] 0.146 | [7] -0.163

INPP5B (UniProt P32019)
inactive: erlotinib -0.027 | [1] 0.056 | [2] 0.071 | [3] -0.052 | [4] 0.055 | [5] -0.018 | [6] 0.026 | [7] -0.04 | [8] -0.064 | [9] -0.039

MBLAC1 (UniProt A4D2B0)
inactive: erlotinib 0.074 | [1] -0.042 | [3] 0.026 | [4] 0.036 | [5] 0.019 | [6] 0.002 | [7] -0.024

MARK2 (UniProt E9PC69)
inactive: erlotinib 0.12 | [1] 0.091 | [2] 0.043 | [3] -0.042 | [4] 0.115 | [5] -0.1 | [6] -0.014 | [8] -0.227 | [9] -0.126
active: [7] -0.756

Source: the supplement of paper PMC10849652
